Data on 7 compounds can be found in PubChem BioAssay (NCATS).

Test [1] deals with Zika virus NS2B-NS3 protease. Nature of the test: Primary screen GU AMC qHTS for Zika virus inhibitors (AID 1347154).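 Also: 0% = no-inhibitor control and -100% = no-enzyme control; nearly all actives have a fitted effect of over 70% in size.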 Summed up: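 Unlinked Zika NS2B hydrophilic domain/NS3 protease domain noncovalent complex (25 nM final) in 10 mM Tris-HCl pH 8.0, 0.01% Tween 20, with AMC peptide substrate. Fluorescence (ex 340, em 450 nm) change over 15 min, room temperature; percent inhibition fitted to 4-parameter Hill equation.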
Background: qHTS replaces the single test concentration by a dilution series.

A short description of test [2]: Primary qHTS for small molecule stabilizers of the endoplasmic reticulum resident proteome: Secreted ER Calcium Modulated Protein (SERCaMP) assay (AID 1508630). Also: % is scaled to controls: 0 for no effect and ±100 for the full control effect. The method, boiled down:
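The SH-SY5Y reporter protocol was run at 3 concentrations up to 38.3 uM (primary) or 11 concentrations (follow-up): 16 h compound, 100 nM thapsigargin for 4 h, then extracellular luciferase luminescence.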

The target of test [3] is Lysosomal acid glucosylceramidase (Homo sapiens) (UniProt P04062). The experiment in a line: Glucocerebrosidase-p2 (AID 348; in the data active = potency below about 10 µM; also: potency is read from the fitted curve at half-maximal effect). The conditions noted are these: purified GBA, blue fluorogenic substrate, 40 min. Summed up: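 Normal human glucocerebrosidase (0.2 nM) with blue fluorogenic substrate (80 uM final) in citrate/phosphate pH 5.9 with 10mM sodium taurocholate, 0.01% tween-20; 40 min RT, NaOH/glycine stop; fluorescence Ex 365/Em 440; AC50 from a titration from 0.6 nM upwards.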

Test [4] is described as follows: AP1 Signaling Pathway (AID 357; active = well fitted curve in either direction with a large enough effect, not every such curve was filed as active;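 also: ME-180 reporter cells stimulated with EGF at its EC50 level; % is scaled to controls: 0 for no effect and ±100 for the full control effect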). Summed up: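 Cells are seeded overnight, exposed to compound titrations and an EC50 level of EGF for 5 hours at 37 °C, then loaded with CCF4 dye for 2.5 hours. Beta-lactamase activity under the AP-1 element is read as a blue/green ratio.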
Test [5] in a line: NFAT Signaling Pathway (AID 444; active = well fitted curve in either direction with a large enough effect, not every such curve was filed as active;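 also: carbachol stimulus at about its EC50 of 1 µM final; % is scaled to controls: 0 for no effect and ±100 for the full control effect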). The conditions noted are these: Jurkat NFAT-bla M1, carbachol, beta-lactamase ratio, 5 h; at 7.69 µM (top of the series). The method, boiled down:
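Jurkat cells carrying an NFAT-driven β-lactamase reporter and co-transfected muscarinic M1 receptor were treated with compound plus carbachol (1 uM final, an EC50 level) for 5 h at 37 °C. CCF4 loading followed for 1 h at RT; 460/530 nm ratio gave %activity.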

Test [6] can be described thus: Stat Signaling Pathway (AID 446; active = well fitted curve in either direction with a large enough effect, not every such curve was filed as active;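 also: ME-180 cervical cancer cells given 40 pM IL-6 alongside compound; SIE-controlled beta-lactamase reporter measured as 460/530 nm FRET emission ratio; % is scaled to controls: 0 for no effect and ±100 for the full control effect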). Summed up:
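Overnight-plated ME-180 cells bearing a STAT Inducible Element beta-lactamase reporter; 5 h co-exposure to compound and 40 pM IL-6; values normalized to 300 pM IL-6 and 125 nM JAK inhibitor controls.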

Test [7] has as its target Glucocorticoid receptor (Homo sapiens) (UniProt P04150). The experiment in a line: GR-GFP Redistribution (AID 450;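 active = compounds whose dose series gives a full or clear partial fitted curve of increased nuclear translocation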; also: potency is read from the fitted curve at half-maximal effect). The conditions noted are these: U2OS GR-GFP nuclear translocation, laser cytometry, 2 h.
Test [8] shares this target. Nature of the test: GR-EFC Redistribution (AID 451; calls by dose curve; also: potency is read from the fitted curve at half-maximal effect). The settings on record: CHO-K1 GR-EFC translocation, beta-gal luminescence, 2 h. Summed up: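 CHO-K1 cells stably expressing nuclear-localized β-gal enzyme acceptor and GR fused C-terminally to the enzyme donor fragment; ligand-driven nuclear translocation restores β-gal by complementation. Compounds titrated up to 46 uM final, 2 h at 37 °C; luminescence read.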

Test [9] concerns the target Mitogen-activated protein kinase 10 (Mus musculus) (UniProt Q61831). Nature of the test: JNK3 AlphaScreen Assay (AID 530; active = well fitted curve in either direction with a large enough effect, not every such curve was filed as active). Summed up: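 Biotinylated GST-cJun(1-79) served as substrate for JNK3 in HepG2 lysates stimulated with IL-1beta and TNF-alpha. ATP was 10 uM final, pH 7.6. Ser73 phosphorylation was quantified by AlphaScreen (680 nm excitation).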
Test [10] has as its target 3',5'-cyclic-AMP phosphodiesterase 4B (Homo sapiens) (UniProt Q07343). Nature of the test: qHTS Assay for Inhibitors of PDE-IV (AID 607; active = well fitted activation curve with a large enough effect in the main read-out, with a control signal flat, not every such curve was filed as active; also: % of control where 0% means no effect). The method, boiled down:
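Live HEK293 cells with a modified cyclic nucleotide-gated (CNG) channel report intracellular cAMP via membrane-potential dye fluorescence (ex 535/em 590 nm). Endogenous PDE-IV was targeted. Compounds were tested at up to 22.9 uM final; RO 20-1724 100 uM served as control.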

Test [11] is described as follows: qHTS Assay for Lipid Storage Modulators (AID 1519; calls by dose curve). The settings on record: Drosophila S3 cells, BODIPY lipid droplet/cell ratio, laser cytometry, cells loaded with oleic acid. Summed up: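 Cells seeded at 5,000 per well were treated with compounds over a concentration series and loaded with oleic acid (400 uM, as added). Lipid droplet fluorescence (488 nm excitation, 500-530 nm channel) was read by laser-scanning cytometry and normalized to 20 uM Triacsin C.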

Test [12] has as its target DNA dC->dU-editing enzyme APOBEC-3G (Homo sapiens) (UniProt Q9HC16). Nature of the test: qHTS for inhibitors of Vif-A3G interactions: Validation (AID 588379). Also: 0% is about no effect. Summed up: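 Yellow fluorescence (Ex 488, Em 500-530) of Vif-coexpressing HeLa A3G-eYFP cells, scanned by Acumen cytometer, reports blocked A3G degradation. Cells plated at 700/well overnight at 37 deg C before compound addition, then a further overnight compound incubation at 37 deg C.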

“And” between values parts separate entries of the source, which are not always exact repeats. Equal entries are not always repeated. Results filed as inconclusive are left out. The source made the active and inactive calls. Unless noted, calls follow the shape of the dose curve; as a rule, active = well fitted curve in the direction sought with a large enough effect; inconclusive = small, poorly fitted or top-dose-only effect, or another doubt; inactive = no such curve, though single readings can be large; an effect the other way counts as inactive or inconclusive. Where a SMILES comes first, the peptide text is derived from it.

Glucocorticoid receptor (Homo sapiens), sequence (P04150 whole entry, looked up, the tested form may be a part): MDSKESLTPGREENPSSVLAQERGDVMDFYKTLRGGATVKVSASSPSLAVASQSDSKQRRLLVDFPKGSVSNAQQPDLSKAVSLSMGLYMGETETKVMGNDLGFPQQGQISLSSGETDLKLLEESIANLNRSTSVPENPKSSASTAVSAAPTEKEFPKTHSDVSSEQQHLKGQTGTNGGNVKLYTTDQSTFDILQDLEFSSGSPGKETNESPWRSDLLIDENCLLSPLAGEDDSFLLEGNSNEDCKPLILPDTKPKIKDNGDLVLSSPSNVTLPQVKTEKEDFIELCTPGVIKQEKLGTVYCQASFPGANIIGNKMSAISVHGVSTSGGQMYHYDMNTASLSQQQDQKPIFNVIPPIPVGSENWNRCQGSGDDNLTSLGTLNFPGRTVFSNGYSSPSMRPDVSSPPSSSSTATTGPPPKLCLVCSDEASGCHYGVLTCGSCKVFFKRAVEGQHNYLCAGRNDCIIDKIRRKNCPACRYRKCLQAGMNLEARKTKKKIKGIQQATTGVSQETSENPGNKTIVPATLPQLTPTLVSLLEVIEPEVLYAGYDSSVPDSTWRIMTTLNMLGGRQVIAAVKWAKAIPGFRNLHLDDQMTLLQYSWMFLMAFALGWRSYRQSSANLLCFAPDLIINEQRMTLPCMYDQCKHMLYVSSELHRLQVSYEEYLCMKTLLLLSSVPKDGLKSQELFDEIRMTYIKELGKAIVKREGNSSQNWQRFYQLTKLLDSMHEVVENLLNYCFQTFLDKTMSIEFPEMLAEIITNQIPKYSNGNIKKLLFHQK
3',5'-cyclic-AMP phosphodiesterase 4B (Homo sapiens), sequence (Q07343 whole entry, looked up): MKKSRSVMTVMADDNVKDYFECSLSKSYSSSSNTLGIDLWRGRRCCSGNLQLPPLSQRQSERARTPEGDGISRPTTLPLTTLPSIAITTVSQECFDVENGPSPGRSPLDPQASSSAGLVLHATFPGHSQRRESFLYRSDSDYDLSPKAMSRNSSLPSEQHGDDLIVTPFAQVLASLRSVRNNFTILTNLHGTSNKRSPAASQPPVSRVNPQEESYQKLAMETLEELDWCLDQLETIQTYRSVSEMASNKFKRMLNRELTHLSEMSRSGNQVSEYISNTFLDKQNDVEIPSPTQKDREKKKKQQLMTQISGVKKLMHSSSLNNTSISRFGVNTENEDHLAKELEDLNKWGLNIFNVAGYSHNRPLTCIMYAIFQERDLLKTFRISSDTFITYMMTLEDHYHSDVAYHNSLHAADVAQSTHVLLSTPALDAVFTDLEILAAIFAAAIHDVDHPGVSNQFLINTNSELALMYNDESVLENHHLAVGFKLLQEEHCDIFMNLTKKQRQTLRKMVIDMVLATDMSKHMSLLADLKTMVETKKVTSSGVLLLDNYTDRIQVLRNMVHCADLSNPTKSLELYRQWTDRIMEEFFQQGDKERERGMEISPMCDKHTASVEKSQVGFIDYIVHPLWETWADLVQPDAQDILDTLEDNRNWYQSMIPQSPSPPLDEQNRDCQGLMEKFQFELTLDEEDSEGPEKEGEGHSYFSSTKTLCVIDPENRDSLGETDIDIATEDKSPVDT
Lysosomal acid glucosylceramidase (Homo sapiens), sequence (P04062 whole entry, looked up): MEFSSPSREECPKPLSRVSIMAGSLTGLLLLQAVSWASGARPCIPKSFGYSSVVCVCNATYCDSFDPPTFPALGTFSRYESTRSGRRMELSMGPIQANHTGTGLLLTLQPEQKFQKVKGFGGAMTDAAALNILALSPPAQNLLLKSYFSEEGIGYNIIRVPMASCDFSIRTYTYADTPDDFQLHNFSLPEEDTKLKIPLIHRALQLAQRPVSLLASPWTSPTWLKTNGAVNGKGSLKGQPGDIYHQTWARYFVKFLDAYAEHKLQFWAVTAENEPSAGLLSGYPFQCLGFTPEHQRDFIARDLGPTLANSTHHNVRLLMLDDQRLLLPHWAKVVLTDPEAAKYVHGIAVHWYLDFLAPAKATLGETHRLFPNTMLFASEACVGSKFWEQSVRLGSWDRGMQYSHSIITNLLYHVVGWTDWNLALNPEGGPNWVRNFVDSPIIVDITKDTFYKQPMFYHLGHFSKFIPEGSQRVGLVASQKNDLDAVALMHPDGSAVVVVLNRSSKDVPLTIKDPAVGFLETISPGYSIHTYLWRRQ
DNA dC->dU-editing enzyme APOBEC-3G (Homo sapiens), sequence (Q9HC16 whole entry, looked up): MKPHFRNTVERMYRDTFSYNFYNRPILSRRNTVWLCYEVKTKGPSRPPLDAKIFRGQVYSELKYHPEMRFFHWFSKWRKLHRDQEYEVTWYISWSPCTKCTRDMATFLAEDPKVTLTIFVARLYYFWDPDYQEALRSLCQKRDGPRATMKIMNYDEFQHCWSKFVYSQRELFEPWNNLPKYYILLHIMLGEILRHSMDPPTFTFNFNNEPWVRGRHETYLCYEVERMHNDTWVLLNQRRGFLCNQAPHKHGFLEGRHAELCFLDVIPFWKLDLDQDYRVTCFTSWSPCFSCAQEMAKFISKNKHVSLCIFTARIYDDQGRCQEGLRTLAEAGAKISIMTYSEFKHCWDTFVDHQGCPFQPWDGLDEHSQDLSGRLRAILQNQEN

Turning to `N[C@]1(C(=O)O)CC[C@@H](C(=O)O)C1` (racemic), the Potency result in test [1] and in [2] was “inactive” in each case.

Take `N[C@@H](CCP(=O)(O)O)C(=O)O`: the Potency in [3] was > 11.4 µM (inactive); in test [7] it was > 46 µM (inactive); in test [8], > 46 µM (inactive) and > 9.22 µM (inactive). The activity change, negative = inhibition is 9.69% [at 7.69 µM] (inactive) in [4], 3.73% (inactive) in [5] and -1.66% (inactive) in test [11] (at 57.5 µM (top of the series)). For the same compound, the activity, negative = inhibition in test [6] is 11.7% [at 7.69 µM] (inactive). Also, the result in [9] was inactive. Also, the Potency result in test [10], in test [12], in test [1] and in test [2] was “inactive” throughout. The figures for the max response in test [11] (measured here: cell count channel max response) and in [11] (measured here: lipid channel max response) were -5.2% and -9.13%, respectively.

Turning to `C[C@]12CCC3C(CC[C@H]4C[C@H](O)CC[C@]34C)[C@@H]1CC[C@@H]2C(=O)CO` (stereo partly specified), the Potency result in test [1] and in [2] was “inactive” each time.

As to `CCCCCCCCCCCCCCCC(=O)OC[C@H](COP(=O)([O-])OCC[N+](C)(C)C)OC(C)=O`, the activity change, negative = inhibition in test [1] is 9.56% [at 6.83 µM] (inactive); in test [2] it was -14.9% [at 3.88 µM] (inactive).

As to `C[C@H](NC(=O)[C@@H](N)Cc1ccc(O)cc1)C(=O)N[C@@H](Cc1ccccc1)C(=O)NCC(=O)N[C@@H](Cc1ccc(O)cc1)C(=O)N1CCC[C@H]1C(=O)N[C@@H](CO)C(N)=O`, the values for the activity change, negative = inhibition in test [1] and in test [2] were 8.07% [at 6.83 µM] (inactive) and -16.9% [at 3.88 µM] (inactive), respectively.

As to `CO[C@@H]1C[C@@H](C[C@H]2CC[C@H](C)[C@@H]([C@@H](C)C(=O)O)O2)O[C@]2(O[C@](C)([C@H]3CC[C@@](C)(C4OC([C@H]5O[C@@](O)(CO)[C@H](C)C[C@@H]5C)C[C@@H]4C)O3)C[C@H]2C)[C@@H]1C` (stereo partly specified), the Potency result in [1] and in test [2] was “inactive” in each case.

With `NC(=O)[C@@H]1CCCN1C(=O)[C@H](Cc1ccccc1)NC(=O)[C@@H]1CCCN1C(=O)[C@@H](N)Cc1ccc(O)cc1` (H-YPFP-NH2), the figures for the activity change, negative = inhibition in test [1] and in test [2] were 12.8% [at 6.83 µM] (inactive) and -13.2% [at 3.88 µM] (inactive), respectively.
